Compound activity (PubChem)
VCAM1 TNFa inh: reduces TNF alpha induced VCAM1 expression in HUVEC; AID 802; HUVEC TNFa-induced VCAM-1 immunofluorescence, high-content imaging; 95,000 compounds, 0.48% hits; inhibition, % at 2 µM;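 active = inhibition above the batch mean plus 3 SD, with images confirmed as a hit by eye, cut at about 37% in these data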;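 note: 0% = TNF-stimulated DMSO wells and 100% = unstimulated control wells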
INS promoter inh: TRM-6 insulin promoter activity inhibition. inhibition, % at 2 µM. TRM-6 cells (human fetal islet line), insulin promoter-eGFP reporter, imaging; reporter expression induced with tamoxifen. 130,000 compounds, 0.9% hits;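 active = inhibition above the mean plus 3 SD, with well images judged a real hit on visual review, cut at about 60% in these data, passing the limit was not always enough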
E-sel TNF inh: TNF alpha driven E-selectin expression inhibition; HUVEC TNFa-induced E-selectin immunofluorescence, high content; inhibition, % at 2 µM; 120,000 compounds, 0.71% hits;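 active = inhibition above the batch mean plus 3 SD, and confirmed as a hit on visual image review, cut at about 43% in these data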;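 note: 0% = TNF-stimulated DMSO wells and 100% = unstimulated control wells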
cytoskel mod: alters cytoskeleton assembly in HUVEC cells | HUVEC TNFa F-actin phalloidin imaging, high content | inhibition, % at 2 µM | 91,000 compounds, 0.18% hits | AID 836;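 active = inhibition above the batch mean plus 3 SD and confirmed as a hit by visual image inspection, cut at about 30% in these data, passing the limit was not always enough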
Phagocytosis inh: inhibitors of macrophage phagocytosis; J774A.1 macrophage IgG-bead phagocytosis, imaging; inhibition, % at 5 µM; 110,000 compounds, 0.07% hits; AID 1029;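 active = inhibition above the mean of the plate negative controls plus 5 SD, cut at about 13% in these data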;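 note: phagocytic index as fraction of beads internalized from green versus red external bead signal; plate controls were DMSO negative control for no effect and cytochalasin-D positive control for full effect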
HUVEC tox TNFa: HUVEC cytotoxicity counter-screen, TNF alpha stimulated; AID 848; 93,000 compounds, 0.17% hits; HUVEC TNFalpha-stimulated, Hoechst cell count, imaging; cell count reduction, % at 2 µM;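 active = cell count reduction exceeding the screen mean by over 5 SD, scaled to untreated wells per plate, cut at about 78% in these data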;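 note: cells counted after 24 h of TNF alpha exposure following the 1 h pretreatment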
Numbers without * were called inactive; u = inconclusive; x = not tested or not shown. Shown are actives, neighbours in structure and some others; about 1.6% of the full set was active somewhere.

SMILES	VCAM1 TNFa inh	INS promoter inh	E-sel TNF inh	cytoskel mod	Phagocytosis inh	HUVEC tox TNFa
COc1ccc(CNC(=O)CCc2c(C)nc3ncnn3c2C)cc1	-2	x	x	-24	-1	-10
COc1ccc(-c2[nH]ncc2/C=C(\C#N)C(=O)NC2CC2)cc1	15	73*	14	-1	1	-4
COc1ccc(/C=C/C(=O)c2cc(F)ccc2OC(=O)c2ccccc2)cc1OC	97*	-34	x	-45	x	76
CCOC(=O)c1ccc(NC(=O)Cn2nnc(-c3ccccc3F)n2)cc1	x	-11	x	x	-6	x
CN(Cc1nc2ccccc2n1C)S(=O)(=O)c1ccc(F)cc1	8	93*	9	6	0	-10
CCOC(=O)N1CCC(N2CCN(S(=O)(=O)c3ccc(C)cc3)CC2)CC1	-8	67*	2	0	1	-16
O=C(Nc1ccccn1)C(F)(F)C(F)(F)C(F)(F)C(F)(F)C(=O)Nc1ccccn1	x	-14	7	x	-14	x
O=C(OCCCCN1C(=O)c2ccccc2C1=O)c1ccc(Br)o1	6	79*	-6	13	0	-26
CCCOc1ccc(C2C(C(=O)OC)=CN(CCOC)C=C2C(=O)OC)cc1	19	17	5	1	1	-7
CCC12CN3CC(CC)(CN(C1)C3c1ccc([N+](=O)[O-])o1)C2=O (centres undefined)	x	-57	x	x	x	x
CCn1c(/N=C/c2ccccc2NS(=O)(=O)c2ccc(C)cc2)nc2ccccc21	x	30	x	x	-7	x
Cc1ccc(SCC(=O)Nc2ccccc2C(=O)N2CCOCC2)cc1	x	x	-19	x	-13	x
COc1ccc(S(=O)(=O)Nc2cc3c(C(C)=O)c(C)oc3c3ccccc23)cc1	80*	-154	29	x	6	41
Cc1ccc(Oc2nnc(-c3cccs3)c3ccccc23)cc1	x	81*	x	x	5	x
COc1cc2c(cc1OC)/C(=C/c1ccc(Br)cc1)C(=O)OC2	x	71*	-1	x	x	x
CCOc1ccc(-c2noc(CCCC(N)=O)n2)cc1OC	15	-3	1	0	1	-15
Cn1c(SCC(=O)O)nnc1C1CCCCC1	24	83*	4	-7	-1	6
COC(=O)c1cc(OC)c(OC)cc1NC(=O)c1oc2ccccc2c1C	3	-100	-7	32*	x	-28
CN1CCC(N(C)C(=S)NC(=O)C23CC4CC(CC(C4)C2)C3)CC1	x	x	79*	x	-10	x
Cc1cc(Br)cc2cn[nH]c12	x	-20	x	x	x	x
CCN(CC)CCCNC(=O)CSc1nc(-c2ccc(F)cc2)cc(C(F)(F)F)n1	x	21	20	x	x	x
CCc1nc(NC(C)C)c2oc3ccccc3c2n1	x	89*	-36	x	x	x
Cc1ccc(-c2cc(C(=O)NCc3ccccn3)no2)cc1	12	20	16	77*	0	-33
Cc1cc(C)n(C(=O)c2ccc(NC(=O)C3COc4ccccc4O3)cc2)n1 (centres undefined)	98*	-14	-11	u	-1	85*
COc1ccc(CNC(=O)C2(c3ccc(Cl)cc3)CC2)cc1	x	75*	17	x	-2	x
SMILES	VCAM1 TNFa inh	INS promoter inh	E-sel TNF inh	cytoskel mod	Phagocytosis inh	HUVEC tox TNFa
COc1ccc(/C=C/C(=O)CC(O)(c2ccccc2)C(F)(F)F)cc1 (centres undefined)	12	85*	19	57	x	-38
O=C(CN1CCN(CC(=O)Nc2ccc(OCc3ccccc3)cc2)CC1)Nc1ccc(F)cc1	-2	x	64*	41	x	3
COc1cccc(OC(=O)N2CCOCC2)c1	x	-77	x	x	x	x
CC1CC(C)CN(S(=O)(=O)c2ccc(NC(=S)NC(=O)c3ccccc3)cc2)C1 (centres undefined)	x	33	x	x	2	x
CCc1c(C)sc2nc(C(C)C)nc(SCC(=O)N3CCc4ccccc4C3)c12	-2	29	1	4	0	-2
CCOC(=O)C1(CC/C(C)=N\NC(N)=O)CC(C)(C)OC1=O (centres undefined)	x	x	x	x	-11	x
Cc1oc(-c2ccc(Cl)cc2)cc1-c1nn2c(-c3ccoc3C)nnc2s1	54*	52	-18	0	4	x
Nc1nnc(SCC(=O)NCc2ccc3c(c2)OCO3)s1	93*	8	-6	-3	0	-25
CC(=O)c1cc(CN2CCN(C3CCCCC3)C(CCO)C2)cs1 (centres undefined)	x	x	1	x	x	x
CCOC(=O)c1ccc(NS(=O)C23CC4CC(CC(C4)C2)C3)cc1 (centres undefined)	54*	46	17	-14	-5	40
COc1ccc(NC(=O)/C(Cl)=C(/Cl)S(=O)Cc2ccc(Cl)cc2)cn1 (centres undefined)	x	-388	100*	x	x	x
Cc1ccccc1NC(=O)c1ccccc1NC(=O)c1ccco1	16	-332	-20	-9	-2	-17
CC(CCc1ccccc1)NC(=O)/C=C/c1ccc(Cl)cc1 (centres undefined)	x	5	65*	x	-3	x
CC(C)(CO)NCC(O)Cn1cc(C=O)c2ccccc21 (centres undefined)	x	x	90*	x	x	x
CC(Sc1nnc(-c2cccs2)n1-c1ccccc1)C(=O)NCc1ccc2c(c1)OCO2 (centres undefined)	22	-35	4	-3	-1	5
CCc1nc(N[C@@H](CC(C)C)C(=O)O)c2oc3ccccc3c2n1	-2	45	-18	0	x	-10
Cc1onc(-c2ccccc2)c1C(=O)N/N=C/c1cccc(O)c1	x	30	x	x	-2	x
c1ccc2[nH]c(N3CCOCC3)nc2c1	x	61*	-23	x	0	x
O=S(=O)(c1ccc(Cl)cc1)n1c(Cc2ccccc2)nc2ccccc21	x	41	x	x	-13	x
Cc1nn(-c2ccccc2)c(NC(=O)c2cccs2)c(-c2ccccc2)c1=O	x	47	x	x	0	x
CCc1c(O)nc(SCC(=O)Nc2ccc3c(c2)CCC3)[nH]c1=O	2	6	3	-6	1	-20
N=C(N)SCc1nc2ccccc2c(=O)n1-c1ccccc1	x	0	61*	x	-5	x
CN1C(=O)c2ccc(NC(=O)CCS(=O)(=O)c3ccccc3)cc2C1=O	x	-8	x	x	x	x
Cc1ccc(NC(=O)CSc2ccccc2NC(=O)c2ccccc2Cl)cc1Cl	x	14	x	x	-9	x
CC1COC(C)(CC(=O)NN2C(=O)c3ccccc3C2=O)O1 (centres undefined)	x	-36	5	x	x	x
SMILES	VCAM1 TNFa inh	INS promoter inh	E-sel TNF inh	cytoskel mod	Phagocytosis inh	HUVEC tox TNFa
COc1cc(/C=N/NC(=S)Nc2cccc(Cl)c2C)ccc1OCC(=O)N1CC(C)OC(C)C1 (centres undefined)	x	33	5	x	0	x
COc1cc(N/N=C(\C)c2ccc(N)cc2)nc(-c2ccccc2)n1	x	50	x	x	x	x
N#Cc1nc(-c2ccco2)oc1N1CCOCC1	40*	-43	x	19	-1	-31
Cc1ccc2nc(N3CCN(Cc4nnnn4C4CCCC4)CC3)c(C#N)cc2c1	4	100*	5	-6	x	10
CC(=O)Nc1ccc(Nc2cc(C)nc3c(-c4ccc(Cl)cc4)cnn23)cc1	x	80*	x	x	-13	x
Cc1ccccc1OCc1nnc(SCC(=O)Nc2ccc3nc(SCC(=O)Nc4ccccc4)sc3c2)n1C	x	-33	-22	x	1	x
O=C1OCC(CO)(CO)N=C1NNc1ccccc1Cl	-6	0	-16	31*	-1	-34
O=C(NNC1CC(=O)N(c2ccc3c(c2)OCCO3)C1=O)c1ccc(Cl)cc1 (centres undefined)	x	30	x	x	x	x
O=C(CSc1nc2ccccc2n1S(=O)(=O)c1ccccc1)N1CCCCC1	6	-21	6	2	x	10
